Sampled rows, rich in hits. Any-hit rate of the full collection: about 1.6%.
gsp antagonist: antagonists of gsp mutant (McCune-Albright syndrome); gsp-mutant cells, cAMP HTRF, 30 min; Potency, µM (top dose mostly 76.9 µM), without a hit: at the top dose activity change, negative = inhibition, actives largely listed as inhibitors; hit rate 0.4% among 340,000; calls by dose curve; cell line not stated here;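 note: intracellular cAMP measured with PDE inhibitor Ro 20-1724 present during compound exposure; % is set by controls: 0 for no effect and ±100 for the full control effect; nearly all actives have a fitted effect of over 65% in size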
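Measurement of cellular cAMP by homogeneous time-resolved fluorescence following a 30 min compound exposure at 37C. The PDE inhibitor […] was present throughout; the assay buffer was DPBS with 0.05% BSA and 0.005% Tween 20.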
gsp agonist: gsp mutant agonism; gsp mutant cells, cAMP HTRF, 30 min; Potency, µM (series often up to 76.9 µM), inactives show at the top dose activation (cAMP increase), most hits filed as activators; hit rate 0.13% among 340,000; AID 624287; active = well fitted activation curve with a large enough effect; inconclusive = small, poorly fitted or top-dose-only effect, or another doubt; inactive = no such curve, though single readings can be large or run the other way; cell line not stated here;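 note: phosphodiesterase inhibitor Ro 20-1724 added with compounds to block cAMP breakdown; nearly all actives have a fitted effect of over 60% in size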
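Cells in DMEM/10% FBS with G418 were pretreated with compounds in DMSO plus […] (300 uM stock) for 30 min at 37C. cAMP was measured by HTRF (cAMP-d2 plus anti-cAMP antibody-K) after 30 min at room temperature.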
FUS suppressor: suppressors of FUS proteinopathy in yeast; S. cerevisiae FUS-expressing, growth rescue, OD600, 24 h; Potency, µM (doses to about 76.6 µM), hits mostly activators; hit rate 0.24% among 390,000;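 note: plate controls were DMSO vehicle for no effect and reference control for full effect; nearly all actives have a fitted effect of over 55% in size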
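Galactose (2%) drives FUS expression in yeast precultured in raffinose; seeding density OD 0.005. Test compounds incubated 24hr at 30C and 99% humidity before absorbance at 600 nm was measured.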
ALOX12 inh: blocks human arachidonate 12S-lipoxygenase; P18054; purified 12hLO, xylenol orange hydroperoxide absorbance; AID 1671190; hit rate 1.1% among 580,000; Potency, µM (series often up to 108 µM), for inactives: top-dose activity change, negative = inhibition, usual class: inhibitors; note: % is set by controls: 0 for no effect and ±100 for the full control effect
Target sequence (P18054 whole entry, looked up): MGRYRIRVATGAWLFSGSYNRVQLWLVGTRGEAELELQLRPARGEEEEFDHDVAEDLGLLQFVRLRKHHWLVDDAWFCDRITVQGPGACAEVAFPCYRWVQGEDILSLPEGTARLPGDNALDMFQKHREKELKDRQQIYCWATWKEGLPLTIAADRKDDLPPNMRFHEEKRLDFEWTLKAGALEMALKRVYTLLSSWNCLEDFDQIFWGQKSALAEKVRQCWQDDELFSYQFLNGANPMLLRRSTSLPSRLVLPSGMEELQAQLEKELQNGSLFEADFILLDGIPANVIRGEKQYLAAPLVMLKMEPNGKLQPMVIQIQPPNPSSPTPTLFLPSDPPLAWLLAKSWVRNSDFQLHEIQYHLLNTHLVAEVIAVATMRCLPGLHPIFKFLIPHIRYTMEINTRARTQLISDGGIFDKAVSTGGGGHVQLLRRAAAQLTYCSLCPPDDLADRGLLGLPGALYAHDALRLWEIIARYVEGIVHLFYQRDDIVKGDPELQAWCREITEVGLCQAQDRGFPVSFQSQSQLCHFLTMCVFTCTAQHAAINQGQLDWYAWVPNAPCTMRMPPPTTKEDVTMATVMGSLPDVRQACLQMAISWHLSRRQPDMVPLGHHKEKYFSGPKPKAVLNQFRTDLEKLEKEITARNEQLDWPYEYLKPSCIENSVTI
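Hydroperoxide product was detected by ferrous iron/xylenol orange as the 573 to 405 nm absorbance ratio. Arachidonic acid at 40 uM (final) was turned over for 30 min at room temperature by 150 nM human 12hLO, pH 7.0 Hepes buffer, after 15 min compound preincubation.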
Mito fusion yeast: inhibitors of mitochondrial division or activators of mitochondrial fusion | S. cerevisiae fusion-defective mutant growth rescue, CellTiterGlo 48 h | Potency, µM (top dose mostly 46.1 µM), for inactives: top-dose growth rescue (activation), usual class: activators | hit rate 0.23% among 320,000; note: % of control where 0% means no effect; nearly all actives have a fitted effect of over 45% in size
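Yeast fusion mutant, YPEG (non-fermentable carbon), compound, 48 h at 37C non-permissive; CellTiterGlo added, 10 min RT, luminescence read. Rescued growth = division inhibition.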
* hit, by the source's call; i = inactive; ? = inconclusive; . = no result given; ! = not confirmed by another sample; [ ] = remark or other dose. Unless noted, calls come from the whole dose curve; as a rule, active = well fitted curve in the direction sought with a large enough effect; inconclusive = small, poorly fitted or top-dose-only effect, or another doubt; inactive = no such curve, though single readings can be large; an effect the other way counts as inactive or inconclusive. Potency is the fitted concentration of half-maximal effect.

SMILES | gsp antagonist | gsp agonist | FUS suppressor | ALOX12 inh | Mito fusion yeast
C[C@H](CO)N1C[C@H](C)[C@@H](CN(C)C(=O)Nc2ccc3c(c2)OCO3)Oc2c(NC(=O)Nc3ccc(C(F)(F)F)cc3)cccc2C1=O | -24.2% | . | 22.4µM* | -25.8% | .
COc1ccc(OC)c(C2CC(=O)c3c([nH]c(C(=O)OCC4CCCO4)c3C)C2)c1 (stereo not given) | 39.8µM* | -46.9% | i | 197.6% | 8.8%
Cc1ccc(-n2ncc3c(NCCC4=CCCCC4)ncnc32)cc1 | . | . | i | 12.6µM* | .
CCCN1Cc2cccc(C(=O)Nc3cc(Cl)ccc3Cl)c2C1=O | . | . | . | 42.2% | .
COc1ccc(OC)c(-n2c(-c3cccc(O)c3)n[nH]c2=S)c1 | -15.1% | 5.1% | i | 3.55µM* | 5.4%
C#CCN(C[C@@H]1[C@@H](OC(=O)Nc2cccs2)[C@@H](OC(=O)Nc2cccs2)Cn2c(=O)n(CCCCCC)c(=O)n21)S(=O)(=O)c1ccc(C)cc1 | . | 2.7% | ? | 10µM* | .
CSc1ccc(/C=C/C(=O)Nc2cc(F)ccc2F)cc1 | . | . | . | 13.7% | .
COc1ccc(CCNC(=O)c2ccc(-c3ccc([N+](=O)[O-])cc3Cl)o2)cc1OC | 31.6µM* | -35.9% | i | -28.5% | ?
Fc1cccc(C[n+]2csc3ccccc32)c1 | 7.4% | -69.7% | . | 17.8µM* | 3.0%
CCOC(=O)c1cc(S(=O)(=O)Nc2ccccc2)[nH]n1 | . | . | i | -14.6% | .
CCN(C(=O)COC(=O)c1c(C)nn(-c2ccccc2)c1C)C1CCS(=O)(=O)C1 (stereo not given) | 1.7% | 3.7% | i | -4.5% | -5.4%
Cc1ccccc1OCCC(=O)OCC(=O)c1c(N)n(CC(C)C)c(=O)n(C)c1=O | 31.6µM* | -1.7%[15.4 µM] | i | i | .
COc1ccc(C(=O)NC(=S)NNC(=O)c2ccccc2C)cc1 | 7.1% | -1.0%[15.4 µM] | i | 44.7µM* | .
Cc1ccc(-c2nnc3ccc(SCC(=O)Nc4cc(C)on4)nn23)cc1 | 1.4% | -1.0% | i | 15.5% | -0.3%
CC(C)Cn1c(SCC(=O)Nc2ccc(Cl)cn2)nc2ccccc21 | . | . | . | -2.2% | .
COc1cc(OC)c(C2=CCN(C(=O)COc3ccc(Cl)cc3C)CC2)c(OC)c1 | . | . | . | 52.0% | .
CC[C@@H](C)[C@H]1O[C@]2(CC[C@@H]1C)C[C@@H]1C[C@H](C/C=C(/C)[C@H](O[C@@H]3C[C@H](OC)[C@H](O[C@@H]4C[C@H](OC)[C@@H](O)[C@H](C)O4)[C@H](C)O3)[C@@H](C)/C=C\C=C3CO[C@@H]4[C@H](O)C(C)=C[C@@H](C(=O)O1)[C@]34O)O2 (tested in a mixture with another compound) | . | . | . | 0.0% | .
O=C(NCc1cccnc1)c1cc(C(=O)C2CC2)c[nH]1 | 11.2µM* | 1.0%[15.4 µM] | i | 21.8% | -1.8%
CCc1ccc(C(C)NC(=S)NCc2ccc(F)cc2)cc1 (stereo not given) | -8.6% | -34.5% | i | 44.7µM* | -9.7%
Cn1c(=O)n(C)c2cc([N+](=O)[O-])c(N3CCN(S(C)(=O)=O)CC3)cc21 | -2.6% | -0.6% | . | -10.4% | -6.1%
O=C(CSCc1ccccc1Br)Nc1cccc(F)c1 | . | . | . | -1.3% | .
O=C(NC(Nc1nc2ccc([N+](=O)[O-])cc2s1)(C(F)(F)F)C(F)(F)F)c1cccnc1 | 35.5µM* | ? | i | -26.2% | 6.4%
COc1ccc(C(=O)c2c(N)c(C(=O)Nc3ccccc3C(F)(F)F)c3ccccn23)cc1 | . | . | . | 16.2% | .
CC(OC(=O)C1CCN(S(=O)(=O)c2ccc(C(C)(C)C)cc2)CC1)C(=O)N1CCOCC1 (stereo not given) | 6.0% | -60.5% | . | 44.7µM*! | -3.7%
COC(=O)c1c(NC(=O)Cc2cccs2)sc2c1CCCC2 | -7.2% | -51.4% | . | 0.0% | ?
SMILES | gsp antagonist | gsp agonist | FUS suppressor | ALOX12 inh | Mito fusion yeast
NC(=O)c1ccsc1NC(=O)COC(=O)/C=C/c1ccc([N+](=O)[O-])cc1 | 4.6% | 3.4%[15.4 µM] | i | 2.9% | -1.8%
COc1cccc(NC(=O)CN(C)C(=O)/C=C/c2cn(-c3ccccc3)nc2-c2ccc(OC)c(OC)c2)c1 | ? | 11.7% | 39.8µM* | ? | .
Cc1nc(N2CCN(C(=O)c3ccco3)CC2)c2c3c(sc2n1)CC(C)CC3 (stereo not given) | 14.1µM* | -5.4% | i | -24.4% | 4.5%
COc1ccc(CNS(=O)(=O)c2cc(CN3C(=O)c4cccnc4C3=O)ccc2OC)cc1 | 15.0% | 11.2µM* | i | -18.8% | -0.8%
Cc1ccc2oc(-c3ccc(C)c(NC(=O)/C=C/c4ccco4)c3)nc2c1 | . | . | i | ? | .
Clc1ccc(CN2CC[C@H](c3nc4cc(Cl)ccc4o3)C2)cc1 | . | . | . | 22.4µM* | .
COc1ccc(CNc2ccnc(-c3ccccc3OC)n2)c(OC)c1 | . | . | . | -15.6% | .
Cc1ccc(S(=O)(=O)C=CS(=O)(=O)c2ccc(C)cc2)cc1 | . | 2.5% | i | 8.91µM* | .
O=C(N/N=C/c1ccc(Br)cc1)c1ccc(F)cc1 | 1.6% | -1.3% | i | 21.4% | -10.7%
O=C(c1ccc(COc2ccccc2Br)o1)N1CCN(c2ccccn2)CC1 | -8.7% | -8.6% | i | -12.8% | 2.0%
C[C@@H]1CC[C@]2(C(=O)O[C@@H]3O[C@H](CO)[C@@H](O)[C@H](O)[C@H]3O)CC[C@]3(C)C(=CCC4[C@@]5(C)C[C@@H](O)[C@H](O)[C@@](C)(C(=O)O[C@@H]6[C@H](O)C[C@@]7(C)C(CC[C@]8(C)C7CC=C7[C@H]9[C@](C(=O)O[C@@H]%10O[C@H](CO)[C@@H](O)[C@H](O)[C@H]%10O)(CC[C@@H](C)[C@@]9(C)O)CC[C@]78C)[C@@]6(CO)C(=O)O)C5CC[C@]43C)[C@@H]2[C@]1(C)O (stereo not given in full) | 3.0% | . | 12.6µM* | ? | .
S=c1nccc(-c2ccc(Cl)cc2)[nH]1 | 2.2% | -3.3%[15.4 µM] | i | 12.6µM* | 13.7%
O=C(NC1CCCCC1)c1sc(=S)n2c1[nH]c(=O)c1ccccc12 | 44.7µM* | -37.0% | i | ? | -10.5%
COc1ccccc1C1CCN(Cc2ccc3ccccc3c2)CC1 | 9.2% | -1.3%[15.4 µM] | i | 14.1µM* | -6.9%
O=C(NCc1cnn(-c2ccccc2)c1)C1CCN(S(=O)(=O)c2ccccc2C(F)(F)F)CC1 | . | . | . | 10.7% | .
CCc1ccc(Nc2ccc3cc(S(=O)(=O)N4CCCC4)ccc3n2)cc1 | . | . | . | 14.1µM* | .
Cc1sc2nc(C3CC3)nc(N3CCN(C(=O)c4ccc(Cl)cc4)CC3)c2c1C | ? | -13.3%[15.4 µM] | i | 25.1µM* | -12.0%
Cn1c(SCc2cc(Cl)c3c(c2)OCCCO3)nnc1-c1ccncc1 | . | . | . | 2.5% | .
CS(=O)(=O)Nc1ccc(C2=NN(C(=O)c3ccco3)C(c3ccccc3F)C2)cc1 (stereo not given) | 28.2µM* | -31.6% | . | -21.6% | 8.3%
Cn1c(-c2c(N)n(CCc3ccccc3)c3nc4ccccc4nc23)nc2ccccc21 | -14.4% | 43.3% | ? | ? | 24.4%
CC(C)C(NCc1ccccc1)C(=O)O (stereo not given) | . | . | . | -30.0% | .
COc1cc(N2C(=O)c3ccccc3C2=O)c(Cl)cc1C(=O)OCC(=O)NCc1ccco1 | -2.0% | 26.4% | 15.8µM* | 79.4% | 1.6%
Cc1cc(C)n2nc3nc4c(cc3c2n1)CCCC4 | 18.7% | 14.1µM* | i | ? | -1.5%
N#C/C(=N\Nc1cccc(Cl)c1)C(=O)c1ccccc1 | 15.8µM* | 0.1% | i | ? | -16.2%
COc1cccc2cc(-c3cc(=O)oc4ccc(C(C)(C)C)cc34)oc12 | . | . | . | -15.1% | .
O=C(c1cc(N2C(=O)C3C4CCC(C4)C3C2=O)ccc1Cl)N1CCN(c2ccc(F)cc2)CC1 (stereo not given) | ? | 7.2% | . | -7.1% | 5.62µM*
CCOC(=O)c1cc2cc([N+](=O)[O-])ccc2oc1=O | 3.4% | 15.2%[15.4 µM] | i | 0.0% | 1.3%
CC(C)c1nc2sc3c(=O)[nH]c(=S)[nH]c3c2c2c1CCC2 | . | . | . | . | 12.6µM*

Screens from PubChem BioAssay.
